This note sets out measurements from the supplement of paper PMC8285479.

Where “and” joins values, the source holds several entries; their conditions need not be identical. Identical values can stand only once. Counter-ions that a name gives are not always drawn. ± gives the standard deviation of the averaged measurements. Over roughly 1,900 compounds, “normalised cell viability (NPI; 0 = phenylarsine oxide control, 1 = DMSO control)” has its median near 1; the lowest 2% begin near 0.039. Only a selection was taken, and the lowest values are over-represented in it overall.

The experiment deals with NCI-H1944. The experiment is described as follows: normalised cell viability (NPI; 0 = phenylarsine oxide control, 1 = DMSO control) (fraction of DMSO control); NCI-H1944 is a non-small cell lung cancer line; higher = more viable cells (less compound toxicity). The following applies: 6 days.
Where [1] appears, read: glucocorticoid arm: hydrocortisone 2.75 uM co-treatment, compound 1 µM.
[2] abbreviates: glucocorticoid arm: hydrocortisone 2.75 uM co-treatment, compound 5 µM.
Setting [3] is: glucocorticoid arm: hydrocortisone 2.75 uM pre-treated 2 days and continued, compound 1 µM.
The mark [4] stands for this setting: glucocorticoid arm: hydrocortisone 2.75 uM pre-treated 2 days and continued, compound 5 µM.
[5] abbreviates: glucocorticoid arm: vehicle, compound 1 µM.
Where [6] appears, read: glucocorticoid arm: vehicle, compound 5 µM.
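Further: CTB read-out in 384-well plates, triplicate wells, NPI normalised per plate against 1 µM phenylarsine oxide (0) and 0.1% DMSO (1) controls.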

Take `CN1CC[C@H](c2c(O)cc(O)c3c(=O)cc(-c4ccccc4Cl)oc23)[C@H](O)C1` [Flavopiridol hydrochloride]: the normalised cell viability under setting [1] was found to be 0.0447 ± 0.0058; the normalised cell viability under setting [2] came to 0.0238 ± 0.0012; the normalised cell viability under setting [3] is 0.066 ± 0.0098; the normalised cell viability under setting [4] came out at 0.0883 ± 0.016; the normalised cell viability under setting [5] was 0.0103 ± 0.0015; the normalised cell viability under setting [6] came out at 0.00802 ± 0.0019.

`CN1CC[C@H](c2c(O)cc(O)c3c(=O)cc(-c4ccccc4Cl)oc23)[C@H](O)C1` [Flavopiridol (Alvocidib)]: the normalised cell viability under setting [1] worked out at 0.0613 ± 0.0073; the normalised cell viability under setting [2] came out at 0.0242 ± 0.0072; the normalised cell viability under setting [3] was 0.109 ± 0.015; the normalised cell viability under setting [4] is 0.0932 ± 0.025; the normalised cell viability under setting [5] was 0.0171 ± 0.0043; the normalised cell viability under setting [6] is 0.00703 ± 0.0012.

In the case of `COc1ccc(CCN(C)CCCC(C#N)(c2cc(OC)c(OC)c(OC)c2)C(C)C)cc1OC` (racemic) [(±)-Methoxyverapamil hydrochloride], the normalised cell viability under setting [1] came to 1.007 ± 0.0058; the normalised cell viability under setting [2] was found to be 0.998 ± 0.039; the normalised cell viability under setting [3] was determined as 1.01 ± 0.01; the normalised cell viability under setting [4] worked out at 1.01 ± 0.019; the normalised cell viability under setting [5] turned out to be 0.9847 ± 0.0042; the normalised cell viability under setting [6] amounted to 0.999 ± 0.018.

As to `Cc1cnc(NC(=O)Nc2cc(Br)c(C)cc2OC[C@@H]2CNCCO2)cn1`, the normalised cell viability under setting [1] came to 1.03 ± 0.015; the normalised cell viability under setting [2] was 0.827 ± 0.041; the normalised cell viability under setting [3] was 1.04 ± 0.015; the normalised cell viability under setting [4] was determined as 1.04 ± 0.011; the normalised cell viability under setting [5] was 0.776 ± 0.01; the normalised cell viability under setting [6] is 0.334 ± 0.027.

As for `CCCCCCCCCCCCCCCc1cccc(OCC)c1C(=O)Nc1ccc(Cl)c(C(F)(F)F)c1`, the normalised cell viability by setting is: under setting [1], 1.01 ± 0.014; under setting [2], 1.01 ± 0.011; under setting [3], 1.01 ± 0.02; under setting [4], 1.02 ± 0.016; under setting [5], 0.9997 ± 0.0097; under setting [6], 1 ± 0.0054.

Take `N#C[C@@H]1CCCN1C(=O)CNC12CC3CC(CC(O)(C3)C1)C2` [Vildagliptin (LAF-237)]: the normalised cell viability by setting is: under setting [1], 0.994 ± 0.0087; under setting [2], 1 ± 0.011; under setting [3], 0.9973 ± 0.0046; under setting [4], 1.004 ± 0.01; under setting [5], 0.998 ± 0.012; under setting [6], 1.01.

Turning to `CN1CCN(S(=O)(=O)c2ccc(-c3cnc(N)c(C(=O)Nc4cccnc4)n3)cc2)CC1`, the normalised cell viability by setting is: under setting [1], 1.113 ± 0.011; under setting [2], 1.2 ± 0.015; under setting [3], 1.1 ± 0.011; under setting [4], 1.1 ± 0.021; under setting [5], 0.743 ± 0.0076; under setting [6], 0.959 ± 0.021.

As for `CS(=O)(=O)N1CCN(Cc2cc3nc(-c4cccc5[nH]ncc45)nc(N4CCOCC4)c3s2)CC1`, the normalised cell viability runs as follows: under setting [1], 1.02 ± 0.022; under setting [2], 1.05 ± 0.015; under setting [3], 1.02 ± 0.011; under setting [4], 1.05 ± 0.015; under setting [5], 0.998 ± 0.012; under setting [6], 1.005 ± 0.0087.

Consider `Cc1c(CN2CCN(C(=O)[C@H](C)O)CC2)sc2c(N3CCOCC3)nc(-c3cnc(N)nc3)nc12`, for which the normalised cell viability reads like this: under setting [1], 0.631 ± 0.017; under setting [2], 0.433 ± 0.034; under setting [3], 0.59 ± 0.02; under setting [4], 0.399 ± 0.076; under setting [5], 0.757 ± 0.035; under setting [6], 0.552 ± 0.033.

In the case of `COc1ccc(-c2nc(N3CCOCC3)c3sc(CN(C)c4ncc(C(=O)NO)cn4)cc3n2)cn1`, the normalised cell viability turned out to be 0.00442 ± 0.0038 under setting [1]; 0.00164 ± 0.00085 under setting [2]; 0.0384 ± 0.044 under setting [3]; 0.00149 ± 0.001 under setting [4]; 0.00371 ± 0.0034 under setting [5]; 0.000104 ± 0.00053 under setting [6].

Regarding `C[C@H]1c2cccc(O)c2C(O)=C2C(=O)[C@]3(O)C(O)=C(C(N)=O)C(=O)[C@@H](N(C)C)[C@@H]3[C@@H](O)[C@@H]21` [Doxycycline HCl], the normalised cell viability is, setting by setting: under setting [1], 0.994 ± 0.007; under setting [2], 0.986 ± 0.026; under setting [3], 0.9957 ± 0.0031; under setting [4], 0.99 ± 0.006; under setting [5], 0.9947 ± 0.0025; under setting [6], 1 ± 0.015.

In the case of `NCC(O)C1CCCCCCC1` (stereo unspecified) [2-Cyclooctyl-2-hydroxyethylamine hydrochloride], the normalised cell viability came out at 0.987 ± 0.012 under setting [1]; 0.971 ± 0.016 under setting [2]; 0.998 ± 0.013 under setting [3]; 0.972 ± 0.02 under setting [4]; 0.9697 ± 0.0015 under setting [5]; 0.9663 ± 0.0085 under setting [6].

For the compound `CCC(=O)NCC[C@@H]1CCc2ccc3c(c21)CCO3` [Ramelteon], the normalised cell viability stood at 1 ± 0.018 under setting [1]; 1.01 ± 0.011 under setting [2]; 1.006 ± 0.0069 under setting [3]; 1.01 ± 0.019 under setting [4]; 0.9943 ± 0.009 under setting [5]; 0.9933 ± 0.0061 under setting [6].

For the compound `Nc1nc(Cl)nc2c1ncn2[C@H]1C[C@H](O)[C@@H](CO)O1` [Cladribine], the normalised cell viability is, setting by setting: under setting [1], 0.0575 ± 0.013; under setting [2], 0.0436 ± 0.0033; under setting [3], 0.169 ± 0.0085; under setting [4], 0.1867 ± 0.0011; under setting [5], 0.0131 ± 0.0023; under setting [6], 0.0121 ± 0.0031.

Consider `Nc1nc(Cl)nc2c1ncn2[C@@H]1O[C@H](CO)[C@@H](O)[C@@H]1F` [Clofarabine], for which the normalised cell viability under setting [1] came out at 0.124 ± 0.015; the normalised cell viability under setting [2] was determined as 0.146 ± 0.0052; the normalised cell viability under setting [3] was determined as 0.341 ± 0.017; the normalised cell viability under setting [4] is 0.302 ± 0.017; the normalised cell viability under setting [5] was determined as 0.0363 ± 0.0032; the normalised cell viability under setting [6] is 0.0483 ± 0.0032.

Take `Nc1nc(Cl)nc2c1ncn2[C@@H]1O[C@H](CO)[C@@H](O)[C@H]1O` [2-Chloroadenosine]: the normalised cell viability worked out at 0.998 ± 0.013 under setting [1]; 0.982 ± 0.011 under setting [2]; 0.998 ± 0.011 under setting [3]; 0.974 ± 0.052 under setting [4]; 0.9847 ± 0.0078 under setting [5]; 0.9883 ± 0.0078 under setting [6].

As for `Nc1ncn([C@H]2C[C@H](O)[C@@H](CO)O2)c(=O)n1` [5-Aza-2'-deoxycytidine], the normalised cell viability is 1.087 ± 0.0058 under setting [1]; 1.12 ± 0.05 under setting [2]; 1.07 ± 0.01 under setting [3]; 1.09 ± 0.015 under setting [4]; 0.581 ± 0.051 under setting [5]; 0.296 ± 0.027 under setting [6].

For the compound `Nc1nc(Cl)nc2c1ncn2[C@@H]1O[C@H](COP(=O)(O)OP(=O)(O)OP(=O)(O)O)[C@H](O)C1O` (stereo partly specified) [2-Chloroadenosine triphosphate tetrasodium], the normalised cell viability was 0.992 ± 0.0076 under setting [1]; 0.818 ± 0.041 under setting [2]; 0.988 ± 0.018 under setting [3]; 0.917 ± 0.019 under setting [4]; 0.987 ± 0.0044 under setting [5]; 0.981 ± 0.0056 under setting [6].

Turning to `Nc1ncn([C@H]2C[C@H](O)[C@@H](CO)O2)c(=O)n1` [Decitabine], the normalised cell viability reads like this: under setting [1], 1.1 and 1.06; under setting [3], 1.08 and 1.05.

Regarding `Nc1ncnc2c1ncn2[C@@H]1O[C@H](CO)[C@@H](O)[C@H]1O` [Adenosine], the normalised cell viability runs as follows: under setting [1], 0.9973 ± 0.0046; under setting [2], 1.01 ± 0.01; under setting [3], 0.995 ± 0.015; under setting [4], 0.987 ± 0.019; under setting [5], 1 ± 0.015; under setting [6], 1.003 ± 0.0058.

Turning to `Nc1ncn([C@H]2C[C@H](O)[C@@H](CO)O2)c(=O)n1` [5-Aza-2'-deoxycytidine; Decitabine], the normalised cell viability reads like this: under setting [1], 1.073 ± 0.0058; under setting [2], 1.15 ± 0.026; under setting [3], 1.07 ± 0.01; under setting [4], 1.1 ± 0.02; under setting [5], 0.204 ± 0.009; under setting [6], 0.22 ± 0.021.

In the case of `CN(C)CCOc1ccc(-c2nc(-c3ccncc3)c(-c3ccc4c(c3)CC/C4=N\O)[nH]2)cc1`, the normalised cell viability was 1.103 ± 0.0058 under setting [1]; 1.16 ± 0.032 under setting [2]; 1.07 ± 0.011 under setting [3]; 1.11 ± 0.021 under setting [4]; 1.013 ± 0.0058 under setting [5]; 1 ± 0.05 under setting [6].

Turning to `O=[N+]([O-])c1ccc(CSc2ncnc3c2ncn3[C@@H]2O[C@H](CO)[C@@H](O)[C@H]2O)cc1` [S-(4-Nitrobenzyl)-6-thioinosine], the normalised cell viability under setting [1] was 0.9813 ± 0.0047; the normalised cell viability under setting [2] amounted to 0.968 ± 0.027; the normalised cell viability under setting [3] came to 0.987 ± 0.018; the normalised cell viability under setting [4] is 0.996 ± 0.059; the normalised cell viability under setting [5] stood at 0.9973 ± 0.0046; the normalised cell viability under setting [6] came out at 0.9917 ± 0.0097.

Regarding `Nc1c(O)cc(O)cc1C=Cc1ccc(O)cc1` [Aminoresveratrol sulfate], the normalised cell viability under setting [1] worked out at 1 ± 0.015; the normalised cell viability under setting [2] is 1.01 ± 0.02; the normalised cell viability under setting [3] is 1.01 ± 0.015; the normalised cell viability under setting [4] worked out at 1.01 ± 0.014; the normalised cell viability under setting [5] is 0.9937 ± 0.0027; the normalised cell viability under setting [6] was 1.01 ± 0.012.

Turning to `CC(C)C(=O)Oc1ccc(CO)cc1[C@H](CCN(C(C)C)C(C)C)c1ccccc1` [Fesoterodine Fumarate], the normalised cell viability under setting [1] came out at 1.002 ± 0.0076; the normalised cell viability under setting [2] came to 0.966 ± 0.019; the normalised cell viability under setting [3] turned out to be 1 ± 0.025; the normalised cell viability under setting [4] came to 0.984 ± 0.04; the normalised cell viability under setting [5] is 1.001 ± 0.009; the normalised cell viability under setting [6] amounted to 1 ± 0.016.
